From PubChem
PNC assembly inh = High Content Assay for Compounds that inhibit the Assembly of the Perinucleolar Compartment; PC3M PTB-GFP, PNC prevalence imaging, 16 h; active compounds read low; activity change (PNC), negative = inhibition, % at 10 µM; 140,000 tested, 3.1% active;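 active = readout at or below -70, meaning at least 70% loss of cells showing the perinucleolar compartment, a nuclear body marking cancer cells; inconclusive = readout between -30 and a set limit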;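 also: plate controls were DMSO wells for no effect and camptothecin positive control wells for full effect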
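PC3M cells stably expressing PTB-GFP, 750–1000 cells/well, treated 16 h at 37 °C with compound (23 nl of library stock), in duplicate. After paraformaldehyde fixation and Hoechst stain, imaged at 20x; PNC prevalence scored by image analysis.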
HPGD inh = qHTS Assay for Inhibitors of HPGD (15-Hydroxyprostaglandin Dehydrogenase); 150,000 tested, 4.3% active; 15-hydroxyprostaglandin dehydrogenase [NAD(+)] (Homo sapiens), P15428; purified HPGD, NADH fluorescence kinetic, PGE2 substrate; Potency, µM, for the others: at the top dose activity change, negative = inhibition, actives largely listed as inhibitors; also: potency is read from the fitted curve at half-maximal effect
Target sequence (P15428 whole entry, looked up): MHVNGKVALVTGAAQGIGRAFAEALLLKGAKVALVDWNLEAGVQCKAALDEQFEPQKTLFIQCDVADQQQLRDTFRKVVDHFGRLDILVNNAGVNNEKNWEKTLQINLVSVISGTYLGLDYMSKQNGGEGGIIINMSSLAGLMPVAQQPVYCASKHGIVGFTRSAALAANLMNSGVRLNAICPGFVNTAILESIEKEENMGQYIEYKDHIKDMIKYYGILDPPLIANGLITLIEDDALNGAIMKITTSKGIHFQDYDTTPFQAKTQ
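20 nM HPGD preincubated 15 min at room temperature with compound in 50 mM Tris-HCl pH 8, 0.01% Tween 20. Started with 1 mM NAD+ and 30 uM prostaglandin E2; NADH fluorescence (360/450 nm) read 5 times over 30-s intervals, last minus first.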
KinaseGlo FLuc = Counterscreen for Luciferase (Kinase-Glo TM) Inhibition | Potency, µM (titrated, usually from 38.3 µM), for inactives: at the highest dose activity change, negative = inhibition, usual class: inhibitors | Kinase-Glo luciferase, ATP luminescence, 8 min | Luciferin 4-monooxygenase (Photuris pensylvanica), Q27757 | 200,000 tested, 0.28% active; active = well fitted inhibition curve with a large enough effect; inconclusive = small, poorly fitted or top-dose-only effect; also: potency is read from the fitted curve at half-maximal effect; nearly all actives have a fitted effect of over 60% in size
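Compound is pinned into ATP-containing buffer (10 uM ATP, imidazole pH 7.2, 7 mM MgCl2). Kinase-Glo luciferase reagent is then added. Light output is recorded following an 8-min room-temperature incubation.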
Lamin A splicing = qHTS Assay for Modulators of Lamin A Splicing. 200,000 tested, 0.01% active. HeLa LMNA splicing GFP/RFP minigene ratio, 48 h. Potency, µM (top dose mostly 46.1 µM), without a hit: top-dose ratio change, negative = inhibition, hits mostly inhibitors; active = well fitted inhibition curve with a large enough effect in the signal ratio, with a control signal flat, not every such curve was filed as active; inconclusive = small, poorly fitted or top-dose-only effect, or effect the other way, or a change in a side signal; the % refers to the signal ratio; also: potency is read from the fitted curve at half-maximal effect
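Read-out is the ratio of GFP to DsRed2 object intensity, acquired by 488 nm laser-scanning cytometry on HeLa lamin A-EGFP minigene reporter cells. Compound incubation 48 hrs at 37 °C in Opti-MEM with 2% FBS; DMSO 0.5% final.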
ALDH1A1 block = qHTS Assay for Inhibitors of Aldehyde Dehydrogenase 1 (ALDH1A1); Aldehyde dehydrogenase 1A1 (Homo sapiens), P00352; Purified ALDH1A1, NADH fluorescence, propionaldehyde substrate; Potency, µM (highest dose often 75.3 µM), inactives show top-dose activity, negative = inhibition, actives largely listed as inhibitors; 220,000 tested, 7.3% active; AID 1030, 2008;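 also: potency is read from the fitted curve at half-maximal effect; plate controls were no enzyme wells and a reference inhibitor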
IMPase cell inh = qHTS Assay for Identifying the Cell-Membrane Permeable IMPase Inhibitors | Inositol monophosphatase 1 (Rattus norvegicus), P97697 | CHO-M1 cells, IP1 accumulation, HTRF TR-FRET ratio | inhibition (IP1 accumulation), % at 46.1 µM | 120,000 tested, under 10 active; active = well fitted curve in the direction sought with a large enough effect in the signal ratio, not every such curve was filed as active; inconclusive = small, poorly fitted or top-dose-only effect, or a change in a side signal; inactive = no such curve, though single readings can be large or run the other way; the % refers to the signal ratio;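 also: cells stimulated with carbachol in lithium chloride buffer; plate controls were DMSO basal wells for no effect and reference inhibitor wells for full effect; higher means more IMPase inhibition seen as more IP1 and lower FRET ratio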
Target sequence (P97697 whole entry, looked up): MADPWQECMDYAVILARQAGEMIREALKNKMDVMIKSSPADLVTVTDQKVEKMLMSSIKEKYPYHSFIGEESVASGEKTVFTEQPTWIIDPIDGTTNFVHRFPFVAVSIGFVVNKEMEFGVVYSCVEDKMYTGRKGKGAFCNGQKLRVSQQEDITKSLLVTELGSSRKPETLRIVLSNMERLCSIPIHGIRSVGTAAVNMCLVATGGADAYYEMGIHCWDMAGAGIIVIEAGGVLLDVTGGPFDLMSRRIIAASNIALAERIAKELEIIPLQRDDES
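Measured: the HTRF emission ratio (665/620 nm) plus the 620 nm donor channel, each fitted to the Hill equation to give AC50. Cells were CHO-M1 given compounds up to 46 uM and a 30 min carbachol stimulation at 37C.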
Active calls of the source: *; ? = inconclusive; · = no result given; [ ] = remark or other dose. Hits are enriched below; roughly 10% of the tested compounds scored in any of these assays. Unless noted, calls follow the shape of the dose curve; as a rule, active = well fitted inhibition curve with a large enough effect (not every such curve was filed as active); inconclusive = small, poorly fitted or top-dose-only effect, or another doubt; inactive = no such curve, though single readings can be large or run the other way. Unless noted, % is scaled to controls: 0 for no effect and ±100 for the full control effect.

SMILES	PNC assembly inh	HPGD inh	KinaseGlo FLuc	Lamin A splicing	ALDH1A1 block	IMPase cell inh
COc1cc2c(cc1NC(=O)CSc1nnc(Cc3cccs3)n1C)oc1ccccc12	?	-17.0%	3.2%	1.5%	14.1µM*	-2.7[1.84 µM]
CCc1ccc(NC(=S)Nn2cnnc2)cc1	·	·	4.1%	5.6%[9.22 µM]	1.41µM*	·
O=C(/C=C/c1ccccc1)N/C(=C/c1ccccc1)C(=O)N1CCCCC1	11.2	·	·	-4.6%	14.1µM*	-16.4
CC(C)C(=O)NCCc1c[nH]c2ccccc12	-123.8*	-24.6%	-3.4%	13.0%	0.2%	·
CC(C)(C)C1CCc2c(sc(NC(=O)C3CCCO3)c2C(N)=O)C1 (centres undefined)	?	-8.8%	0.5%	17.8%	?	?
O=C(Nc1ccc(NC(=O)c2ccco2)c(Cl)c1)c1ccccc1	·	·	-18.8%	?	?	·
Cc1cc(C)c(Nc2nc3ccccc3n3c(C)nnc23)c(C)c1	·	·	·	11.1%[46 µM]	·	·
COc1cccc(C(=O)Nc2c(C(N)=O)oc3ccccc23)c1	-11.4	?	0.6%	-13.5%	-0.9%	-8.4
CCN(CC)c1ccc(CNC23CN4CN(CN(C4)C2)C3)cc1	29.3	-12.3%	1.2%	?	5.01µM*	0.2
Cc1cc(C(F)F)n2nc(C(=O)Nc3ccc(F)c(Cl)c3)nc2n1	·	·	·	·	·	-9.4
O=C(CC(=O)c1cccc([N+](=O)[O-])c1)Nc1ccccc1Cl	·	·	-0.2%	·	3.55µM*	·
Cc1ccc(NS(=O)(=O)c2cccc([N+](=O)[O-])c2)nc1	·	·	-2.0%	-9.3%[46 µM]	11.2µM*	·
COc1ccc(CCNC(=O)c2cnn(-c3ccc(F)cc3)c2C2CCN(C(=O)OC(C)(C)C)CC2)cc1OC	·	·	·	-4.2%[46 µM]	·	·
CCc1cccc2nc3c(c([Si](C)(C)C)c12)Cn1c-3cccc1=O	·	?	-0.6%	·	?	·
O=C(OCn1nnc2ccccc2c1=O)C1CCCCC1	?	11.2µM*	-5.5%	8.4%	15.8µM*	-4.7
CCOC(=O)c1c(NC(=O)CN(C)C)sc(C(=O)N(CC)CC)c1C	-21.9	0.7%	-4.0%	5.0%[0.0737 µM]	?	8.5
CCSc1oc(-c2ccco2)nc1S(=O)(=O)c1ccc(F)cc1	?	?	-4.9%	12.4%	25.1µM*	-4.0
CCN1CCN(C2=NC(=O)/C(=C/c3ccc(C)o3)S2)CC1	21.6	-19.0%	-3.2%	-0.3%	20µM*	6.0
Cc1nn(-c2ccccn2)c(C)c1Oc1ccccc1O	-21.0	14.1µM*	3.8%	4.3%	-7.9%	9.2
CCOCC(=O)N1CCc2ccccc21	54.8	-1.4%	-0.3%	-5.6%	3.55µM*	-7.3
O=C(COC(=O)c1n[nH]c2ccccc12)NC(=O)NC1CCCCC1	-126.9*	-11.7%	2.2%	-3.3%	-8.3%	-7.0
CC(CCC(=O)O)(c1cc(Br)c(O)c(Br)c1)c1cc(Br)c(O)c(Br)c1	·	-10.9%	-2.3%[7.66 µM]	·	7.6%[13.5 µM]	·
CCN(CC)c1nn2c(=O)c(C(=O)NCc3ccc(F)cc3)cnc2s1	·	·	·	10.9%[46 µM]	·	·
CCOC(=O)CSc1nc2sc(C)c(C)c2c(=O)[nH]1	40.4	3.55µM*	0.9%	14.0%	-5.8%	8.4
CCOc1ccccc1NC(=O)CSc1nccn1Cc1ccc(F)cc1	·	·	·	-3.2%[46 µM]	·	·
SMILES	PNC assembly inh	HPGD inh	KinaseGlo FLuc	Lamin A splicing	ALDH1A1 block	IMPase cell inh
O=C1NN(c2ccccc2)C(=O)/C1=C/c1ccc(-c2ccc(Cl)c(C(=O)O)c2)o1	·	·	-3.1%	?	12.6µM*	·
COc1ccc(-n2c(C)cc(C=O)c2C)cc1Cl	-23.7	17.8µM*	-0.2%	6.1%	1µM*	9.8
Cc1onc(-c2ccccc2)c1C(=O)Nc1nnc(COc2ccc(Cl)cc2)s1	?	2.51µM*	2.4%	?	1.12µM*	1.1
Cc1ccc(NC(=O)Cc2ccccc2)c(C)c1	·	·	-0.4%	3.3%[9.22 µM]	-3.7%	·
CCCCn1c(SCN2C(=O)c3ccccc3C2=O)nc2cc(S(N)(=O)=O)ccc21	-18.8	-14.1%	12.1%	4.3%	28.2µM*	-6.2
COc1cccc(Cn2c(=O)c(-c3ccc(F)cc3)nc3cncnc32)c1	·	·	·	?	3.0%	·
COc1ccc(CCN2C(=O)C(O)=C(C(=O)c3ccco3)C2c2cccs2)cc1OC (centres undefined)	-11.3	-18.1%	-6.6%	1.0%	7.94µM*	?
COCC(=O)N1CCC2(CC1)CN(C(=O)Nc1ccccc1)C2	·	-4.3%	-5.7%	·	7.0%	·
Cc1ccccc1CNc1ncnc2c1ncn2[C@@H]1O[C@@H](CO)[C@H](O)[C@@H]1O	·	·	·	·	·	10.4
Cc1cc(C)c(/C=C/c2onc(C)c2S(=O)(=O)N2CCC(C(=O)N3CCN(c4ccc(Cl)cc4)CC3)CC2)c(C)c1	·	·	·	9.0%[46 µM]	·	·
CN(C)c1ccc(-c2nc(-c3cc4cc(Cl)ccc4oc3=O)cs2)cc1	·	·	·	0.8%[46 µM]	·	·
COCCCNC(=S)NCCc1ccc(F)cc1	·	·	·	·	5.7%	·
O=C1C2CC=C(Cl)CC2C(=O)N1CCN1CCOCC1 (centres undefined)	26.9	-0.9%	-0.3%	8.3%	-3.4%	-6.8
Cc1cc2c(N)cccc2nn1	27.2	-23.4%	-11.9%	10.5%	3.98µM*	?
Cc1ccc(S(=O)(=O)Nc2ccccc2-c2ccccc2NS(=O)(=O)c2ccc(C)cc2)cc1	?	-15.0%	8.1%	?	-5.5%	2.7
CNC[C@@H](SC)c1ccc(O)c(O)c1	·	1.7%	-0.7%[7.66 µM]	·	9.4%[13.5 µM]	·
O=[N+]([O-])c1cccc(C(=S)N2CCN(c3ccccc3F)CC2)c1	·	·	-0.5%	?	22.4µM*	·
